Assay results reported in PubChem BioAssay.

Experiment: binders of probe aHhip on microarray, primary screen, stem cell growth factor project, biochemical, small-molecule microarray, fluorescence 635/667 (AID 1087);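 note: score merges spot fluorescence at 667nm with spot signal to noise ratio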
Conditions: higher = more signal

Compound | composite z-score
CCOC(=O)NN=C1C[C@@H](O)[C@@H](O)[C@@H]2[C@@H]3C(=O)N([C@@H](C)c4ccccc4)C(=O)[C@@H]3CC[C@@H]12 | -0.0994
COC(=O)[C@@H]1CC[C@H](C)[C@@H](c2ccc(C)cc2)N1C(=O)c1ccc(C=NO[C@@H](C)c2cn([C@H](CO)Cc3ccccc3)nn2)cc1 | 0.25
O=C1CCCC=C1C(O)CCOC(c1ccccc1)(c1ccccc1)c1ccccc1 (stereo unspecified) | -0.069
COC(=O)CC=C[C@@H](C)[C@@H]1C=C[C@H](O)[C@@H](CO)O1 | -0.176
C[C@@H](ON=C1[C@H]2CCn3c(=O)n(-c4ccccc4)c(=O)n3[C@H]2[C@H](O)[C@@H]2O[C@H]12)c1cn([C@@H]2COC[C@H]2O)nn1 | 0.0274
CO[C@@H]1COC(=O)[C@H](CCSC)NC(=O)CC=C[C@@H](C)COC(=O)CCC[C@H]1C | -0.161
COc1cccc([C@@H]2Oc3ccc(OC)cc3C(=O)[C@H]2O)c1 | -0.0994
C=CC1=C[C@H](O)[C@@H]2O[C@@H]2C12OCCCO2 | 0.0274
CCOC(=O)NN=C1C[C@@H](O)[C@@H](O)[C@@H]2[C@@H]3C(=O)N(Cc4ccccc4)C(=O)[C@@H]3CC[C@H]12 | -0.223
COC(=O)[C@@H]1CC[C@H](C)[C@@H](c2ccc(C)cc2)N1C(=O)c1ccc(C=NO[C@H](C)c2cn([C@H](CO)Cc3ccccc3)nn2)cc1 | 0.837
COc1cc(O)c(C(=O)C=Cc2ccc3c(c2)OCO3)c(OC)c1 | 0.0238
CCOC(=O)[C@H](CC(C)C)NC(=O)CCC1CC(OC(=O)NCc2cccc3ccccc23)CC2(CCCC(COC(=O)NCC3CCCCC3)O2)O1 (stereo partly specified) | 0.0623
Cc1cc2c(c(=O)o1)[C@@H](O)[C@H]1O[C@H]1C2=O | 0.151
Cc1ccc(S(=O)(=O)NC(CCc2ccccc2)CC(=O)C(C)(C)C)cc1 (stereo unspecified) | -0.261
C[C@@H](c1ccccc1)N1C(=O)[C@H]2[C@H]3[C@H](O)[C@H](O)CC(=NO[C@@H]4O[C@H](CO)[C@@H](O)[C@H](O)[C@H]4O)[C@@H]3CC[C@H]2C1=O | -0.0618
CCN1C(=O)[C@@H]2[C@H]3C(=CC[C@@H]2C1=O)C1(OCCCO1)[C@H]1O[C@H]1[C@H]3O | -0.236
CCOC(=O)[C@H](CC(C)C)NC(=O)CCC1CC(OC(=O)NCc2cccc3ccccc23)CC2(CCCC(COC(=O)NCCCN3CCCC3=O)O2)O1 (stereo partly specified) | -0.212
CC(=O)OC[C@H]1OC(ON=CC[C@@H]2C=C[C@H](OC(C)=O)[C@@H](COC(C)=O)O2)[C@H](OC(C)=O)[C@@H](OC(C)=O)[C@@H]1OC(C)=O (stereo partly specified) | 0.0972

Compound | composite z-score
COc1ccc(O[C@@H]2[C@H](O)CO[C@@H]2C=Cc2ccccc2)cc1 | 0.281
O=C1[C@H]2[C@H]3[C@H](O)[C@H](O)CC(=NOC[C@@H](O)COCc4ccco4)[C@H]3CC[C@H]2C(=O)N1C[C@@H]1CCCO1 | -0.337
CC(C)=CCCC(C)=CCON=C1C[C@@H](O)[C@@H](O)[C@@H]2[C@@H]3C(=O)N(C(C)(C)C)C(=O)[C@@H]3CC[C@@H]12 | -0.191
C#CCCCON=C1C[C@@H](O)[C@@H](O)[C@@H]2[C@@H]3C(=O)N(CCC(=O)OCC)C(=O)[C@@H]3CC[C@H]12 | -0.0994
C[C@H]1CC[C@H]2C(=O)O[C@H](COc3ccc(C(C)(C)C)cc3)CN2[C@@H]1c1ccc(Br)cc1 | -0.371
CC(C)=CCCC(C)=CCON=C1C[C@@H](O)[C@@H](O)[C@@H]2[C@@H]3C(=O)N(c4cccc(Oc5ccccc5)c4)C(=O)[C@@H]3CC[C@@H]12 | -0.0994
COc1ccc(O[C@H]2C=C[C@@H](c3ccccc3)O[C@@H]2COC(=O)CCC(C)=NOC(C)CN2CCCc3nc(C)c(C)cc32)cc1 (stereo partly specified) | -0.199
COC(=O)[C@H](C)NC(=O)CCC1CC(OC(=O)NCc2cccc3ccccc23)CC2(CCCC(COC(=O)NCC(c3ccccc3)c3ccccc3)O2)O1 (stereo partly specified) | -0.134
C=COC[C@@H]1CN2[C@@H](CC[C@@H](C)[C@@H]2c2ccc(Br)cc2)C(=O)O1 | 0.643
CCOC(=O)[C@H](CC(C)C)NC(=O)CCC1CC(OC(=O)NCc2cccc3ccccc23)CC2(CCCC(COC(=O)NCCC(C)C)O2)O1 (stereo partly specified) | 0.003
CCOC(=O)[C@H](Cc1ccccc1)NC(=O)CCC1CC(OC(=O)NCCc2ccc(F)cc2)CC2(CCCC(COC(=O)NCCc3ccccc3OC)O2)O1 (stereo partly specified) | -0.134
CO[C@H](C1CCCCC1)[C@H](C)C=CCC(=O)OCCCc1ccccc1 | -0.145
O=C1C[C@@H](O)[C@@H](O)[C@@H]2[C@@H]3C(=O)N(Cc4ccccc4)C(=O)[C@@H]3CC[C@@H]12 | -0.204
CCN1C(=O)[C@H]2[C@H]3[C@H](O)[C@H](O)CC(=NOCC(C)C)[C@@H]3CC[C@H]2C1=O | 0.465
COC(=O)CC=C[C@@H](C)[C@@H](C=NOC[C@H]1O[C@H](c2ccccc2)C=C[C@@H]1Oc1ccc(OC)cc1)OC | 0.0373
CC(CCN1CCc2nc(-c3ccccc3)c(-c3ccccc3)cc2C1)=NOC[C@@H](O)[C@H]1O[C@@H]2OC(C)(C)O[C@@H]2[C@H]1O | 0.0139
O=C(NN=C1C[C@@H](O)[C@@H](O)[C@@H]2[C@@H]3C(=O)N(C4CCCCC4)C(=O)[C@@H]3CC[C@@H]12)OCc1ccccc1 | -0.16
COc1ccc(O[C@H]2C=C[C@@H](c3ccccc3)O[C@@H]2CON=C(C)CCC(=O)OC[C@H]2O[C@H](c3ccccc3)C=C[C@@H]2Oc2ccc(OC)cc2)cc1 | -0.0994
